GPR151 activ: activators of human GPR151; Q8TDV0; PathHunter beta-arrestin GPR151 cells, luminescence; 650,000 compounds, 1% hits; activation, % at 11.2 µM; AID 1508602; in the data active = activation above about 4.9%
TEAD-YAP block: TEAD-YAP interaction inhibition; HEK-TIYL cells, TEAD-Gal4/YAP UAS-luciferase luminescence; inhibition, % at 9.12 µM; 640,000 compounds, 1.4% hits; AID 1259422; in the data active = inhibition above about 32%
FBW7 activator: activators of human E3 ligase FBW7 | Q969H0 | AlphaScreen FBW7–phospho-cyclin E peptide binding, activator screen | normalized activity (activation), % at 26.1 µM | 650,000 compounds, 0.13% hits | AID 1259310; in the data active = normalized activity above about 1.9%;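 note: purified mutant Fbw7 with reduced substrate affinity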
MITF primary: inhibitors of human MITF; AlphaScreen MITF homodimerization, bead proximity signal; inhibition, % at 2.6 µM; 650,000 compounds, 0.91% hits; AID 1259374; in the data active = inhibition above about 50%
Target sequence (O75030 whole entry, looked up): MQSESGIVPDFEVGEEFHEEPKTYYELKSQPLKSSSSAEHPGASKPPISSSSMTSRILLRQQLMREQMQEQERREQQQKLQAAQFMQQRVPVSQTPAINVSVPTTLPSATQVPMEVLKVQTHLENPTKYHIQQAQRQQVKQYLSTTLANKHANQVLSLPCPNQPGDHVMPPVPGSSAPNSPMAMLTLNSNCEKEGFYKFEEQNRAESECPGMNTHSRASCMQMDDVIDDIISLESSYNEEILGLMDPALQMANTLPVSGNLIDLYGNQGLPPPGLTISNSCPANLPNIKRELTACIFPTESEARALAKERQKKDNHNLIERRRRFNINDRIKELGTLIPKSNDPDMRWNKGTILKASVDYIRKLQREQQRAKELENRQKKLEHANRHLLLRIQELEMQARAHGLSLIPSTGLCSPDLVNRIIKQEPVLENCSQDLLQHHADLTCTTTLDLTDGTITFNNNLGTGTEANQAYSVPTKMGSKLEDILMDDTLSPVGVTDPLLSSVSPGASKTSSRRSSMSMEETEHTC
GPR151 confirm: human GPR151 activation, confirmation screen. shares compounds with GPR151 activ. GPR151 PathHunter beta-arrestin cells, luminescence, 90 min; % of EA-reagent control over plate median. activation, % at 11.2 µM. 6,700 tested, under 10 active. AID 1508609;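 active = mean percent activation across replicates above the confirmation screen cutoff of 4.91%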
GPR119 ag: GPR119 activation, counter-screen for GPR151 activators; shares compounds with GPR151 activ; GPR119 PathHunter beta-arrestin cells, luminescence, 90 min; 0 = compound-well median, 100 = enzyme-acceptor control; 6,700 compounds, 0.3% hits; activation, % at 11.2 µM;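 active = mean percent activation in the counterscreen above 29.09%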;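 note: counterscreen on off-target GPR119 to flag nonselective hits from the GPR151 activator screen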
Each line names hits and unclear results; the compound was inactive in the other large screens (follow-up assays come after a bar, where shown); ! = a repeat was not active. Rows were chosen to be rich in hits. Some 3.5% of all compounds tested hit in one or more screens of this group.

O=c1/c(=C/c2ccccc2F)sc2nnc(-c3ccccc3)n12	none
O=C(/C=C/c1ccccc1)NCCOC(=O)Nc1ccccc1	GPR151 activ 9.8 | GPR151 confirm inactive | GPR119 ag inactive
CCCN(CCC)Cc1c(C(=O)O)nnn1-c1nonc1N	GPR151 activ 6.0 | GPR151 confirm inactive | GPR119 ag inactive
O=C(CCC(=O)Nc1ccc(Br)cc1)N/N=C/c1ccc(F)cc1	GPR151 activ 6.4 | GPR151 confirm inactive | GPR119 ag inactive
COCc1nnc(NC(=O)C2CCCCC2)s1	GPR151 activ 6.4 | GPR151 confirm inactive | GPR119 ag inactive
O=C1C(Cl)=C(Nc2ccccc2O)C(=O)N1c1ccccc1	none
COc1ccc2oc(-c3ccccc3)c(C(=O)Nc3nccs3)c2c1	GPR151 activ 6.2 | GPR151 confirm inactive | GPR119 ag inactive
Cc1ccc(C(=O)N/N=C\c2ccccc2)o1	none
Cc1ccc(N/C=C/C(=O)c2cccs2)cc1C	GPR151 activ 9.6 | GPR151 confirm inactive | GPR119 ag inactive
COc1ccccc1/C=C/CN1CCN(Cc2ccccc2)C(CCO)C1 (stereo unspecified)	none
Cc1cc(Nc2ccc3c(c2)OCO3)nc(Nc2ccc(N3CCOCC3)cc2)n1	GPR151 activ 10.0, TEAD-YAP block 93 | GPR151 confirm inactive | GPR119 ag 71
COc1ccc(CNC(=O)c2c(C)nc3c(C)cccn23)cc1OC	GPR151 activ 5.1 | GPR151 confirm inactive | GPR119 ag inactive
CCOC(=O)c1cc2occc2n1CC(=O)OC(C)C	none
CCN(CC)c1ccc(/C=N/NC(=O)c2ccccc2Cl)c(O)c1	GPR151 activ 7.3 | GPR151 confirm inactive | GPR119 ag inactive
Cc1ccc(OCC(=O)Nc2ccncc2)cc1C	GPR151 activ 4.9 | GPR151 confirm inactive | GPR119 ag inactive
Cc1cc(C)n(-c2ccc(NC(=O)C3CCN(Cc4cnc(C)s4)CC3)cc2)n1	GPR151 activ 5.8! | GPR151 confirm inactive | GPR119 ag inactive
COc1cc(C=O)ccc1Oc1ncccc1[N+](=O)[O-]	GPR151 activ 8.0 | GPR151 confirm inactive | GPR119 ag inactive
CN1CCC(N(C)Cc2cc([N+](=O)[O-])ccc2O)CC1	GPR151 activ 6.0 | GPR151 confirm inactive | GPR119 ag inactive
O=C(O)c1ccc(NS(=O)(=O)/C=C/c2ccccc2)cc1	GPR151 activ 7.0 | GPR151 confirm inactive | GPR119 ag inactive
CC(NCC(C)(C)CN(C)C)C(=O)Nc1ccccc1 (stereo unspecified)	GPR151 activ 7.0 | GPR151 confirm inactive | GPR119 ag inactive
O=C(COC(=O)c1cc(=O)c2ccccc2o1)NCc1ccccc1	none
CCN(CC)c1ccc(/C=N/NC(=O)CNc2ccc3ccccc3c2)c(O)c1	none
Cc1nc(NC(=O)/C=C/c2ccccc2)sc1C(=O)NCc1ccccc1	none
O=[N+]([O-])c1cccc(S(=O)(=O)NCc2ccco2)c1	none
Cn1c(=O)c2c(nc(NCCO)n2Cc2ccccc2F)n(C)c1=O	GPR151 activ 16 | GPR151 confirm inactive | GPR119 ag inactive
COc1ccc(/C=C2\C(=O)N(c3cccc(Cl)c3)N=C2C)cc1[N+](=O)[O-]	none
CCN(CC)c1ccc(C2C3=C(CCCC3=O)Nc3[nH]c(=O)[nH]c(=O)c32)cc1 (stereo unspecified)	none
Cc1ccc(/C=N/Nc2nncc(-c3ccccc3)n2)o1	none
O=C(N/N=C/c1ccco1)c1cccc(O)c1	none
O=C(Nc1ccc(Br)cc1F)c1cnccn1	none
CC(C)c1ccc(NC(=O)c2cc(S(=O)(=O)NCCc3ccccc3)ccc2F)cc1	GPR151 activ 5.8 | GPR151 confirm inactive | GPR119 ag inactive
CC1C(=O)NN=C1C(=O)N/N=C/c1cccnc1 (stereo unspecified)	none
CCc1nnc2sc(-c3ccc(NC(=O)COc4ccc(OC)cc4)cc3)nn12	none
Cc1ccc(C(=O)N2CCN(c3nc(-c4ccccc4)c4cc(Br)ccc4n3)CC2)cc1	none
Cc1ccc(C2/C(=C(\O)c3ccc(Cl)cc3)C(=O)C(=O)N2CCN2CCOCC2)cc1 (stereo unspecified)	none
COc1ccc(Nc2nc(C)cc(NCC3CCCO3)n2)cc1 (stereo unspecified)	none
COc1ccc(C)cc1NC(=S)N1CCN(c2ccccn2)CC1	GPR151 activ 5.1 | GPR151 confirm inactive | GPR119 ag inactive
O=S(=O)(c1ccc2oc(-c3ccc(Cl)cc3)nc2c1)c1ccc2oc(-c3ccc(Cl)cc3)nc2c1	GPR151 activ 5.7 | GPR151 confirm inactive | GPR119 ag inactive
C/C=C/c1ccc(OCCCCN2CC(C)OC(C)C2)c(OC)c1 (stereo unspecified)	none
Cc1ccc(N/C(N)=N/c2nc(C)cc(C)n2)cc1	none
CC(C)=CCN1CCN(Cc2ccc3nonc3c2)CC1CCO (stereo unspecified)	GPR151 activ 5.4 | GPR151 confirm inactive | GPR119 ag inactive
COc1ccc(C(=O)n2nc(C)c(C(C)=O)c2C)cc1	none
COc1ccc(C(=O)N2CCN(S(C)(=O)=O)CC2)c(OC)c1	none
CCN1CCN(CC(=O)Nc2ccccc2OC)C(=O)C1=O	none
O=C(Nc1ccc([N+](=O)[O-])cn1)C1CCCCC1	GPR151 activ 9.2 | GPR151 confirm inactive | GPR119 ag inactive
Cc1ccccc1-c1nnc(SCC(=O)N2CCN(c3ccccc3)CC2)o1	GPR151 activ 6.5 | GPR151 confirm inactive | GPR119 ag inactive
O=C(Nc1ccc(Cl)c(-c2nc3cc(Cl)ccc3o2)c1)c1ccc([N+](=O)[O-])o1	GPR151 activ 7.0 | GPR151 confirm inactive | GPR119 ag inactive
CCS(=O)(=O)c1c(S(=O)(=O)CC)c2c3ccccc3ccn2c1C(=O)c1ccc([N+](=O)[O-])cc1	none
O=C(O)C1CC=C(Cl)CC1C(=O)Nc1cccc2ccccc12 (stereo unspecified)	none
CC(C)OC(=O)COc1ccc(C(=O)NCc2ccccc2)cc1	GPR151 activ 5.3 | GPR151 confirm inactive | GPR119 ag inactive
CCN(C(=O)c1cc(C(=O)OC)cc([N+](=O)[O-])c1)c1ccccc1C	none
c1ccc(CNc2nc(Nc3ccccn3)nc3c2ncn3-c2ccsc2)cc1	none
COc1ccc(Cn2ccn(Cc3ccc(F)cc3)c(=O)c2=O)cc1	GPR151 activ 13 | GPR151 confirm inactive | GPR119 ag inactive
CCCCN1C(=O)C2C(C(=O)Nc3ccc(C)c(Cl)c3)C3C=CC2(O3)C1C(=O)NC1CCCCC1 (stereo unspecified)	GPR151 activ 9.6 | GPR151 confirm inactive | GPR119 ag inactive
